Screening data deposited in PubChem BioAssay by The Scripps Research Institute Molecular Screening Center.
In the library only some 3.4% were active in any assay of this set; here they are far more common.
TEAD-YAP block: TEAD-YAP interaction inhibition; inhibition, % at 9.12 µM; AID 1259422; 640,000 compounds, 1.4% hits; HEK-TIYL cells, TEAD-Gal4/YAP UAS-luciferase luminescence; in the data active means inhibition above about 32%
MITF inh: blocks human microphthalmia-associated transcription factor. inhibition, % at 2.6 µM. AlphaScreen MITF homodimerization, bead proximity signal. AID 1259374. 650,000 compounds, 0.91% hits. O75030; in the data active means inhibition above about 50%
FBW7 act: human FBW7 E3 ligase activation, primary screen; AlphaScreen FBW7–phospho-cyclin E peptide binding, activator screen; AID 1259310; normalized activity (activation), % at 26.1 µM; Q969H0; 650,000 compounds, 0.13% hits; in the data active means normalized activity above about 1.9%;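 further: purified mutant Fbw7 with reduced substrate affinity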
GPR151 ag: activates the human receptor GPR151; activation, % at 11.2 µM; PathHunter beta-arrestin GPR151 cells, luminescence; 650,000 compounds, 1% hits; Q8TDV0; in the data active means activation above about 4.9%
Target sequence (Q8TDV0 whole entry, looked up): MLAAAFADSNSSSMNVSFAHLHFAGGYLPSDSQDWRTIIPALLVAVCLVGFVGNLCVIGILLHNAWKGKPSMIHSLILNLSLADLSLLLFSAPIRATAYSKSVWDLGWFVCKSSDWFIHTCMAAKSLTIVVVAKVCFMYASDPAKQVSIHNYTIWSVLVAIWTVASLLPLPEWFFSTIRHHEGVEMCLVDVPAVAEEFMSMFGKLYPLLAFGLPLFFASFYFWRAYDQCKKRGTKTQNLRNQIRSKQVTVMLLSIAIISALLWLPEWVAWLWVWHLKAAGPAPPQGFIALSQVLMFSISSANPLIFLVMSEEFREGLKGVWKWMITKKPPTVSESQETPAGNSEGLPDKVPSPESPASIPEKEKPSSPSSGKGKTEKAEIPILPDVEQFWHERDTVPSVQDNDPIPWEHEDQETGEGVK
MITF inh conf: human MITF inhibition, confirmation. 4,700 compounds, 16% hits. AlphaScreen MITF homodimerization, biotin/His-MITF beads. inhibition, % at 2.6 µM. shares compounds with MITF inh. AID 1259372;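 active means inhibition above a cutoff derived from the DMSO control wells, cut at about 28% in these data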;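 further: inhibitors lower the bead chemiluminescence by keeping MITF from dimerizing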
AlphaScreen intf2: counter-screen: compounds optically interfering with AlphaScreen. inhibition, % at 2.6 µM. LysRS AlphaScreen counterscreen, signal interference, triplicate. 4,700 compounds, 7.6% hits. shares compounds with MITF inh;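 active means inhibition above a cutoff derived from the DMSO control wells, cut at about 30% in these data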
Each line names hits and unclear results; the compound was inactive in the other large screens (follow-up assays come after a bar, where shown).

CCOC(=O)C1CCCN(Cc2cccc(C(F)(F)F)c2)C1 (configuration not stated)	MITF inh 52 | MITF inh conf inactive | AlphaScreen intf2 inactive
CN(C)c1cccc(Nc2ccnc3c(-c4cccc(CO)c4)cnn23)c1	TEAD-YAP block 63
Cc1nn(C)c(C)c1-c1nc(Nc2ccc(N3CCOCC3)cc2)c2ncn(Cc3ccc(C(F)(F)F)cc3)c2n1	none
COc1cc(CNc2ccc3ncc(-c4cccc(O)c4)n3n2)cc(OC)c1OC	none
C=CCOC(=O)C1=C(C)OC(N)=C(C#N)C1c1cc2cc(C)ccc2[nH]c1=O (configuration not stated)	TEAD-YAP block 59
COc1cccc(OC)c1C(=O)NC(=S)Nc1ccc(Br)cn1	none
Cc1nnc(NC(=O)c2ccccc2Cl)s1	none
COC(=O)c1ccc(OCCOCCN2CC(C)OC(C)C2)cc1 (configuration not stated)	MITF inh 51.5 | MITF inh conf inactive | AlphaScreen intf2 inactive
CNc1nc(-c2ccc3c(c2)CCN3C(=O)C2CC2)c(C)s1	none
O=C(Cc1cccc(O)c1)Nc1cnn(-c2cccc(C(=O)Nc3ccc(N4CCOCC4)cc3)c2)c1	none
O=C(NCCN1CCOCC1)C1CCN(Cc2ccc(Cl)c(Cl)c2)CC1	MITF inh 69 | MITF inh conf inactive | AlphaScreen intf2 inactive
Fc1cccc(CN2CCN(C3CCCCCC3)CC2)c1	MITF inh 65.9 | MITF inh conf inactive | AlphaScreen intf2 inactive
O=C(CSc1nnc2c(n1)[nH]c1ccc(F)cc12)Nc1ccc(F)cc1	none
O=S(=O)(c1cccc2ccccc12)N1CCN(c2ncccn2)CC1	none
CSc1nc2ccc(NC(=O)CN3C(=O)c4ccccc4C3=O)cc2s1	none
O=C(O)CCC(=O)N(C1CC1)C1CCN(CCc2ccccc2)CC1	none
COc1ccccc1C1Nc2ccccc2-c2nnc(SCc3ccccc3F)nc2O1 (configuration not stated)	none
CC(=O)NC1(c2ccccc2)CCN(C(=O)N2CCOCC2)CC1	MITF inh 82 | MITF inh conf inactive | AlphaScreen intf2 inactive
CN1CCN(CCOCCOc2ccccc2[N+](=O)[O-])CC1	MITF inh 78 | MITF inh conf inactive | AlphaScreen intf2 inactive
CCOc1ccccc1OCC(=O)Nc1ccc2c(c1)OCO2	none
CN(C)CCCn1c(SCC(N)=O)nnc1-c1ccncc1	none
Cc1cc(C)cc(N=C2NC(=O)/C(=C/c3ccc(OCc4ccc(Br)cc4)c(Br)c3)S2)c1	none
COc1ccc(C(CNCCC(=O)O)N(C)C)cc1 (configuration not stated)	MITF inh 55 | MITF inh conf inactive | AlphaScreen intf2 inactive
O=C1ON=C(c2ccccc2)/C1=C/c1c(OCc2ccc(Cl)cc2)ccc2ccccc12	none
OCCN(CCO)c1ncnc2sc3c(c12)CCCC3	MITF inh 68 | MITF inh conf inactive | AlphaScreen intf2 inactive
CCN1CCN(CC(=O)NCc2ccco2)CC1	MITF inh 80 | MITF inh conf inactive | AlphaScreen intf2 inactive
COc1ccccc1COCC(O)CNCC12CC3CC(CC(C3)C1)C2 (configuration not stated)	MITF inh 64 | MITF inh conf inactive | AlphaScreen intf2 inactive
COc1ccc(CN2CCN(Cc3ccco3)CC2)cc1OCc1ccccc1	MITF inh 60 | MITF inh conf inactive | AlphaScreen intf2 inactive
CCCCn1c(=O)c(C#N)cc2c(=O)n3cc(C)ccc3nc21	none
CCc1nc2ccccc2c(NC(=O)CN2CCN(CCO)CC2)c1C	MITF inh 69.4 | MITF inh conf inactive | AlphaScreen intf2 inactive
O=C1OC(c2ccc(Br)cc2)=N/C1=C\c1cc2c(cc1Cl)OCO2	none
CCc1ccc(Nc2nc(-c3sc(C)nc3C)cs2)cc1	TEAD-YAP block 47
CCOC(=O)N/N=C/c1cc2c(cc1[N+](=O)[O-])OCO2	none
CCN1CCN(CCCCOc2ccccc2OC(C)C)CC1	MITF inh 51 | MITF inh conf inactive | AlphaScreen intf2 inactive
O=C(NNc1nc(-c2ccc(Br)cc2)cs1)c1ccncc1	none
CC(CC(=O)Nc1ccccc1)NC1CCN(Cc2ccccc2)CC1 (configuration not stated)	MITF inh 66.4 | MITF inh conf inactive | AlphaScreen intf2 inactive
COC(=O)C1=C(C)n2nnnc2NC1c1cc2ccccc2o1 (configuration not stated)	MITF inh 77 | MITF inh conf inactive | AlphaScreen intf2 inactive
Cc1cc2nc(CCCC(=O)O)[nH]c2cc1C	none
Clc1ccc(N/N=C/c2ccccc2Cl)nn1	none
N#CC1=C(N)Oc2cc(N)ccc2C1c1cccc(Cl)c1 (configuration not stated)	none
Cc1ccc(C(=O)COc2ccc3c4c(c(=O)oc3c2C)CCC4)cc1	none
Cc1cc(Cl)c(OCCN2CCOCC2)c(Cl)c1	MITF inh 61 | MITF inh conf inactive | AlphaScreen intf2 inactive
COc1ccc(NC(=O)CC(NCc2ccccn2)C(=O)O)cc1 (configuration not stated)	MITF inh 110 | MITF inh conf 107 | AlphaScreen intf2 100
COc1cccc(CN2CCN(Cc3cccc4ccccc34)CC2)c1OC	MITF inh 82.0 | MITF inh conf inactive | AlphaScreen intf2 inactive
CCc1ccc(CN2CCN(C3CCCCC3)CC2)cc1	MITF inh 62 | MITF inh conf inactive | AlphaScreen intf2 inactive
O=C(CC1S/C(=N/N=C2\CSC(=O)N2)NC1=O)Nc1ccc(F)cc1 (configuration not stated)	MITF inh 61 | MITF inh conf 49 | AlphaScreen intf2 99
COc1ccc(CSc2nnc(-c3ccc(OC)c(OC)c3)n2-c2ccccc2)cc1	none
O=C(O)/C=C/C(=O)Nc1ccc([N+](=O)[O-])cc1Cl	none
N#CC1=CN(Cc2ccccc2)C=C(C=Nc2ccccc2)C1	none
O=C(N/N=C/c1ccc(O)c(O)c1)c1cc(O)cc(O)c1	none
COc1ccc(S(=O)(=O)CCC(=O)Nc2nc3ccc(C)cc3s2)cc1	none
Cc1cccc(-n2ncc3c(N4CCN(c5ccc(Cl)c(Cl)c5)CC4)ncnc32)c1	none
O=C(Nc1ccc(Nc2ccc(-n3cccn3)nn2)cc1)c1ccccc1Cl	MITF inh 58.0 | MITF inh conf inactive | AlphaScreen intf2 inactive
COc1ccc(OC)c(CN2CCN(Cc3ccc(C(F)(F)F)cc3)CC2)c1	MITF inh 78 | MITF inh conf inactive | AlphaScreen intf2 inactive
O=C(c1cnc(N2CCN(c3ncccn3)CC2)c2ccccc12)N1CCCC1	none
C=CCc1cc(OC)ccc1OCCNCCCOC	MITF inh 52 | MITF inh conf inactive | AlphaScreen intf2 inactive
Cc1ccc(O)c(N/C=C/C(=O)c2ccc(F)cc2)c1	none
CCOc1ccccc1NC(=O)c1sc2ncnc(N3CCc4ccccc4C3)c2c1C	none
COC(=O)c1ccc2nc(C)cc(Nc3ccc(OC)cc3)c2c1	none
CC(=O)Nc1ccccc1NC(=O)CN(C)S(=O)(=O)c1ccc(C)cc1	none
COC(=O)C(N)CSC1CCCCO1 (configuration not stated)	MITF inh 55.6 | MITF inh conf inactive | AlphaScreen intf2 inactive
COc1ccc(S(=O)(=O)N(Cc2cc3ccc(C)cc3[nH]c2=O)CC2CCCO2)cc1 (configuration not stated)	MITF inh 69 | MITF inh conf inactive | AlphaScreen intf2 inactive
